Inconclusive results are not listed. Calls of active or inactive are those of the source. How the source made its calls: active means hit-call score of the fitted dose curve at least 0.9, where 1 is the maximum; inconclusive means response in the unintended direction; inactive means score below 0.9.
Read-out: Cytochrome P450 2C9 (Homo sapiens) (UniProt P11712)
Assay: CLD_CYP2C9_24hr: CellzDirect (CLD) Gene Expression Assay for xenobiotic metabolism (CYP2C9) at 24 hours (AID 2283688)
Method: CLD_24hr is a cell-based, multiplexed-readout assay that uses hepatocyte, a human liver primary cell, with measurements taken at 24 hours after chemical dosing in a 96-well plate.CLD_CYP2C9_24hr is one of 16 assay component(s) measured or calculated from the CLD_24hr assay. It is designed to make measurements of mRNA induction, a form of inducible reporter, as detected with chemiluminescence signals by Quantitative Nuclease Protection Assay (qNPA) technology.Data from the assay component CLD_CYP2C9_24hr was analyzed at the endpoint, CLD_CYP2C9_24hr, in the positive analysis fitting direction relative to DMSO as the negative control and baseline of activity. Using a type of inducible reporter, gain-of-signal activity can be used to understand changes in the reporter gene as they relate to the gene CYP2C9. Furthermore, this assay endpoint can be referred to as a primary readout. To generalize the intended target to other relatable targets, this assay endpoint is annotated to the cyp intended target family, where subfamily is xenobiotic metabolism.
Human hepatocyte cultures were treated daily for two consecutive days with fresh dosing solutions containing appropriate concentrations of the 320 ToxCast chemicals (chemical identities were blinded to CellzDirect and other ToxCast collaborators), vehicle control (0.2% DMSO), and positive control inducers as summarized in Table 1. Due to the large number of treatment groups and chemicals examined, the ToxCast chemicals were divided into two groups (spanning two independent cultures of hepatocytes from separate donor preparations (Hu778: ToxCast plates 1 and 2; Hu776: ToxCast plates 3 and 4). Each preparation of human hepatocyte cultures was treated with respective vehicle control, medium only control, set of six positive controls/reference chemicals for the five hepatic receptor pathways, and a subset of eight of the ToxCast chemicals (indoxacarb, pyrithiobac-sodium, norflurazon, cyhalofop-butyl, methomyl, thiram, acetochlor, and propiconazole). These replicate data, coupled with internal replicates designed within the blinded ToxCast chemical library, provided additional data to evaluate interindividual differences between hepatocyte preparations and their potential impact on chemical profiles.Cell morphology and integrity were evaluated using phase-contrast microscopy as an indicator of hepatocyte cell health (Tyson & Green, 1987). Cultures for each treatment group (i.e., media, vehicle [0.2% DMSO], positive control inducers [multiple concentrations], and the ToxCast chemicals [multiple concentrations]) were observed and cell morphology was assessed relative to vehicle control cultures at each harvest time point (0, 6, 24, or 48 h). […] Images were evaluated at the conclusion of the study to assess changes in cell integrity and account for the effects of chemical exposure on uncharacteristic changes in concentration-dependent gene expression profiles. The results from these determinations of apparent cytotoxicity were annotated (yes/no) alongside the corresponding qNPA data for reference.At the conclusion of each treatment period, hepatocyte cultures (96-well) were washed with 1 volume of HBSS, lysed by addition of 25 ul ArrayPlate lysis buffer (HTG, Tucson, AZ), and 70 ul/well of Denaturation Oil, denatured by incubation at 95C for 10 min, and frozen at approximately -70C until analysis by nuclease protection assay (qNPA) (Roberts et al., 2007). For qNPA analysis, cell lysates were thawed at 50C for approximately 30 min, qNPA probes were added, and samples were incubated at 95C for 10 min to begin the detection process by denaturing the target RNA, dissociating the duplexes and secondary structure hybridization. At the conclusion of the hybridization period, S1 nuclease reagent was added to each sample to digest all nonprotected nucleotides at 50C for 60-90 min. […]

Structure (SMILES) | outcome
CCOc1cc(C(C)(C)C)ccc1C1COC(c2c(F)cccc2F)=N1 (stereo not given) | inactive
COc1cc(Cl)c(OC)cc1Cl | inactive
CC(C)Oc1cccc(NC(=O)c2ccccc2C(F)(F)F)c1 | inactive
CN=C=S | inactive
Cc1c(COC(=O)[C@@H]2[C@H](/C=C(\Cl)C(F)(F)F)C2(C)C)cccc1-c1ccccc1 | inactive
CCSC(=O)N1CCCCCC1 | inactive
CCNP(=S)(OC)O/C(C)=C/C(=O)OC(C)C (stereo not given) | inactive
Nc1cnn(-c2ccccc2)c(=O)c1Cl | inactive
COc1cc(OC)nc(NC(=O)NS(=O)(=O)c2ncccc2OCC(F)(F)F)n1 | inactive
CC(C)(C)C(=O)C(Oc1ccc(Cl)cc1)n1cncn1 (stereo not given) | inactive
COC(=O)NC(=S)Nc1ccccc1NC(=S)NC(=O)OC | inactive
CO/N=C(/C1=NOCCO1)c1ccccc1Oc1ncnc(Oc2ccccc2Cl)c1F | inactive
CC1(C)CCC(=Cc2ccc(Cl)cc2)C1(O)Cn1cncn1 (stereo not given) | inactive
CCN(CC)C(=O)C(C)Oc1cccc2ccccc12 (stereo not given) | inactive
CCNC(=O)NC(=O)C(C#N)=NOC | inactive
COCC(C)N(C(=O)CCl)c1c(C)csc1C (stereo not given) | inactive
CCOP(=O)(OCC)Oc1nc(Cl)c(Cl)cc1Cl | inactive
Clc1cccc(C(Cl)(Cl)Cl)n1 | inactive
CSC(=O)c1c(C(F)F)nc(C(F)(F)F)c(C(=O)SC)c1CC(C)C | inactive
Nc1c(Cl)c(F)nc(OCC(=O)O)c1Cl | inactive

Structure (SMILES) | outcome
CCOc1nc(F)cc2nc(S(=O)(=O)Nc3c(Cl)cccc3Cl)nn12 | inactive
CC(C)Nc1nc(Cl)nc(NC(C)C)n1 | inactive
OC(c1ccc(Cl)cc1)(c1ccc(Cl)cc1)C(Cl)(Cl)Cl | inactive
CCCCOCN(C(=O)CCl)c1c(CC)cccc1CC | inactive
COCc1cnc(C2=NC(C)(C(C)C)C(=O)N2)c(C(=O)O)c1 (stereo not given) | inactive
C=C(C)CN(CC)c1c([N+](=O)[O-])cc(C(F)(F)F)cc1[N+](=O)[O-] | inactive
O=c1n(Cl)c(=O)n(Cl)c(=O)n1Cl | inactive
N#CN=C1SCCN1Cc1ccc(Cl)nc1 | inactive
C=CCOC(=O)C(C)(C)OC(=O)c1cc(-n2c(=O)cc(C(F)(F)F)n(C)c2=O)ccc1Cl | inactive
O=C1C2CC=CCC2C(=O)N1SC(Cl)(Cl)Cl (stereo not given) | inactive
COP(=S)(OC)SCn1nnc2ccccc2c1=O | inactive
CCOc1nc(C(Cl)(Cl)Cl)ns1 | inactive
COC(=O)c1c(C(F)F)nc(C(F)(F)F)c(C2=NCCS2)c1CC(C)C | inactive
COCC(=O)N(c1c(C)cccc1C)C(C)C(=O)OC (stereo not given) | inactive
Nc1c(Cl)c(Cl)nc(C(=O)O)c1Cl | inactive
Cc1nc(N(C)C)nc(OC(=O)N(C)C)c1C | inactive
COP(=O)(OC)O/C(C)=C/C(=O)N(C)C | inactive
Cc1cnc(C2=NC(C)(C(C)C)C(=O)N2)c(C(=O)O)c1 (stereo not given) | inactive
CC(C)C1(C)N=C(c2ncccc2C(=O)O)NC1=O (stereo not given) | inactive
CC1(C)C(C(=O)OC(C#N)c2cccc(Oc3ccccc3)c2)C1(C)C (stereo not given) | inactive

Source: PubChem BioAssay (EPA / NIEHS)
